# Fam108B inh: Fam108B inhibition, counter-screen for RBBP9 inhibitors; recombinant Fam108B, FP-Rh probe fluorescence polarization; inhibition, % at 9.51 µM; hit rate 0.33% among 300,000;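 active = inhibition above the screen mean inhibition plus 3 SD, computed separately per campaign, cut at about 18% in these data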;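 also: inhibitors lower polarization as less probe binds the enzyme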
# LYPLA1 inh: blocks human lysophospholipase 1, a PME1 counter-screen. O75608. recombinant LYPLA1, FP-Rh probe fluorescence polarization. inhibition, % at 5.9 µM. hit rate 0.16% among 320,000. AID 2174;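 active = inhibition above the mean of all tested compounds plus 3 SD, set per campaign, cut at about 14% in these data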;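 also: inhibitors block serine hydrolase probe labeling of LYPLA1 so polarization falls; 0% = enzyme with DMSO and 100% = wells lacking LYPLA1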
# LYPLA2 inh: blocks human lysophospholipase 2, a PME1 counter-screen. O95372. recombinant LYPLA2, FP-Rh probe fluorescence polarization. inhibition, % at 5.9 µM. hit rate 0.38% among 320,000;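 active = inhibition above the screen-wide mean plus 3 SD, limit set per campaign, cut at about 26% in these data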;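 also: 0% = LYPLA2 with DMSO and 100% = wells lacking LYPLA2 enzyme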
# Target sequence (O95372 whole entry, looked up): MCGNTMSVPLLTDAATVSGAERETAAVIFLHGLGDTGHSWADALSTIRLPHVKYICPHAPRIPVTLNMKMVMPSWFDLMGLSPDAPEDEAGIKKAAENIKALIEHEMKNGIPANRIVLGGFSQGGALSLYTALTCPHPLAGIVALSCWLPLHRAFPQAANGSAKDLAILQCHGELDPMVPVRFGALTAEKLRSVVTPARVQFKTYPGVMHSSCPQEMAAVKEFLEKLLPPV
# PME-1 primary: PME-1 (human) inhibition; Q9Y570; recombinant PME-1, FP-Rh probe fluorescence polarization; inhibition, % at 5.9 µM; hit rate 0.53% among 320,000;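 active = inhibition above the campaign mean of all compounds plus 3 SD, cut at about 26% in these data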;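 also: competitive labeling of PME-1 active site by serine hydrolase directed probe; 0% = PME-1 with DMSO and 100% = wells lacking PME-1 enzyme; inhibitors block probe labeling so polarization falls and inhibition rises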
# PAD4 FP inh: PAD4 (human) enzyme inhibition | Q9UM07 | recombinant PAD4, RCA probe fluorescence polarization | inhibition, % at 6.36 µM | hit rate 0.41% among 330,000 | AID 485272;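 active = percent inhibition above a cutoff equal to the mean of all tested compounds plus 3 SD, cut at about 15% in these data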;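 also: 0% = PAD4 with RCA probe and DMSO and 100% = probe without PAD4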
# GSTO1 inh: GSTO1 inhibition, counter-screen for RBBP9 inhibitors; P78417; recombinant GSTO1, activity-based probe fluorescence polarization; inhibition, % at 5.96 µM; hit rate 1.1% among 300,000; AID 1974;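 active = inhibition above the campaign mean inhibition plus 3 SD, cut at about 35% in these data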;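 also: 0% = GSTO1-1 with DMSO and 100% = wells lacking GSTO1-1 enzyme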
# The depositor's hits bear a star; nt = not tested or not shown. This is a sample that favours compounds with a hit; in the whole collection about 1.7% have one here.
SMILES,Fam108B inh,LYPLA1 inh,LYPLA2 inh,PME-1 primary,PAD4 FP inh,GSTO1 inh
COc1ccccc1N1CCN(/N=C/c2ccc(O)c(O)c2)CC1,3,-6,-11,-7,-10,51*
CC(NS(=O)(=O)c1cccc(Cl)c1)C(=O)N(C)C1CCN(C)CC1 (centres undefined),-2,-3,5,2,-4,2
OCCNCc1ccc(OCc2ccc(Cl)cc2Cl)cc1,2,2,0,2,-1,9
O=C(O)c1cccc(NC(=S)NC(=O)c2ccc(-c3ccc(Cl)cc3)o2)c1,-9,-3,28*,-23,-1,14
CCOc1c(O)ccc(/C=C2\SC(=S)NC2=O)c1[N+](=O)[O-],10,-1,-3,-2,-17,56*
CCOc1ccc(CN(C)c2ccc(S(=O)(=O)N3CCN(C)CC3)cc2[N+](=O)[O-])cc1OC,nt,7,10,3,-4,nt
Cc1ccc2[nH]c3c(N4CCc5ccccc5C4)ncnc3c2c1,14,-12,-11,30*,0,-12
Cc1nn(C)c(C)c1NC(=O)CCl,4,-1,-5,-4,2,33
O=c1cc(-c2cccc3ccccc23)[nH][nH]1,0,-2,3,-4,-6,27
CN1CC=C2C(C#N)=C(N)C(C#N)(C#N)[C@H](c3cccs3)[C@H]2C1,-2,3,3,6,8,11
CCn1cc(C(=O)N[C@@H](C)C(=O)OC)c(=O)c2cc3c(cc21)OCO3,5,-1,-2,-6,-2,0
COc1ccccc1C(C)NS(=O)(=O)c1cccs1 (centres undefined),0,2,4,-3,97*,-3
CCOc1ccc(Nc2nc(N)nc(CCl)n2)cc1,-1,-1,-5,1,-2,82*
COCC(C)NC(=O)NC1(C(F)(F)F)Oc2ccc(Cl)cc2O1 (centres undefined),-2,-6,-2,-3,1,36*
COC(=O)CNc1cc(S(=O)(=O)N2CCCCC2)ccc1Oc1ccc(C(=O)OC)cc1,3,3,-2,1,2,8
O=C(NC1CCCCC1)C(c1cccnc1)N(C(=O)CCl)c1cccc(Cl)c1 (centres undefined),2,-3,-1,-3,3,96*
C/C(=N\NC(=O)c1ccccc1O)c1ccc(Br)s1,1,3,2,-5,3,73*
CCCN(CC(=O)Nc1ccccc1C)C(=O)COC(=O)CSc1ccc([N+](=O)[O-])cc1,1,-2,2,28*,12,7
CSc1ccc(/C=N\Nc2nncn2N)cc1,-1,1,-8,8,42*,14
O=C1CC(Nc2ccccc2)C(=O)N1c1ccc(N2CCOCC2)cc1 (centres undefined),1,1,7,7,1,10
COc1ccc(-c2cc(C(=O)N3CCN(S(=O)(=O)c4ccccc4)CC3)[nH]n2)cc1,-2,1,7,5,-1,1
Cc1ccc(Nc2nnc(SCC(=O)c3ccc(O)cc3O)s2)cc1,8,-5,1,37*,-8,14
Oc1ccccc1/C=N/Nc1cc(N2CCCC2)nc(N2CCCC2)n1,8,-5,-6,16,-11,73*
Cc1ccc(NC(=O)c2sc(Cl)nc2C)c(C)c1,3,-2,-4,0,-1,4
CC1CCCC(C)N1C(=O)Cn1nnc(-c2ccc([N+](=O)[O-])cc2)n1 (centres undefined),-3,-2,-1,0,-2,1
SMILES,Fam108B inh,LYPLA1 inh,LYPLA2 inh,PME-1 primary,PAD4 FP inh,GSTO1 inh
COc1cc(/C=C2/SC(=O)N(CC(=O)N3CCCC3)C2=O)ccc1Oc1ccc([N+](=O)[O-])cn1,3,-2,9,-6,-1,-1
C[n+]1cccc(C2C(C#N)=C(N)Oc3c2ccc2ccccc32)c1 (centres undefined),-2,6,5,2,-11,37*
Cc1cc(C)n2nc(C(=O)OCC(=O)NCc3ccc(F)cc3)nc2n1,nt,nt,nt,nt,0,nt
CC(NC(=O)C1CCC(C(=O)NC(C)c2ccccc2)CC1)c1ccccc1 (centres undefined),-2,-4,-3,-1,-9,3
CC(=O)Oc1ccc(C(=O)[C@H]2[C@H]3C(=O)N(c4ccc5ccccc5c4)C(=O)[C@H]3[C@@H]3C=CC=NN32)cc1,-5,-4,4,0,2,2
CC(C)C(=O)Nc1ccc(C(=O)Nc2nnc(C(C)C)s2)cc1,9,0,0,-4,-4,2
Brc1ccc(OCc2nc3ccccc3[nH]2)cc1,-1,-5,0,-25,-15,37*
Nc1ccc(O)c(C(=O)O)c1,9,7,5,-3,16*,76*
COC/C=C/C1=CC2=CC(=O)C(C)(OC(=O)c3ccco3)C(=O)C2=CO1 (centres undefined),9,10,-3,-4,24*,36*

# Bioassay records as filed in PubChem.
